Compound activity as filed in PubChem.
KCNQ2 pot: KCNQ2 (rat) channel potentiation; O88943; CHO-K1 KCNQ2, FluxOR thallium flux fluorescence; hits give high values; B-score at 10 µM; 0.54% of 310,000 active;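 active = fluorescence ratio B-score at least 3 SD of library B-scores, with initial fluorescence B-score within 3 of them, cut at about 5.3 in these data; same plate scores as AID 2156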;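 note: B-score of peak minus minimum over baseline fluorescence ratio after K+ and Tl+ stimulus; positive B-score means potentiation of KCNQ2 with more thallium influx and brighter signal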
KCNQ2 block: inhibitors of rat KCNQ2 potassium channel | CHO-K1 KCNQ2, FluxOR thallium flux, 20 min; hits give low values | B-score at 10 µM | O88943 | 1.1% of 310,000 active;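 active = fluorescence ratio B-score at most minus 3 library SDs, with starting brightness B-score within 2 library SDs, cut at about -5.5 in these data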
Kir21 confirm: confirmation of mouse Kir2.1 potassium channel inhibitors. Kir2.1-expressing cells, FluxOR thallium flux fluorescence; hits give low values. Tl flux remaining, % of negative control (hits give low values), % at 10 µM. 41% of 2,300 active. shares compounds with KCNQ2 pot;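 active = Primary-screen hit whose thallium flux fell at least 3 control SD below untreated wells in both duplicates, with normal baseline fluorescence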;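 note: 0% = blank wells without stimulus and 100% = stimulated no-compound controls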
HEK293 ctr: counter-screen for Kir2.1 inhibitors: effect in parental HEK293 cells | shares compounds with KCNQ2 pot | 19% of 2,300 active | FluxOR signal as % of negative control (100 = no effect), % at 10 µM | FluxOR thallium flux fluorescence; 0% = unstimulated blank wells;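 active = dye signal at least 3 control SD above or below untreated wells in both duplicates, raw fluorescence within 3, either direction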;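 note: percent is based on the flux ratio of peak minus minimum fluorescence over baseline F0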
CHO-K1 Tl ctr: alters thallium flux in parental CHO-K1 cells, KCNQ2 counter-screen. FluxOR thallium flux fluorescence; zero = vehicle mean+3SD, 100% = vehicle-minus-blank window. 43% of 1,200 active. shares compounds with KCNQ2 pot. activity increase over 3SD of controls, % at 10 µM;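 active = signal rise of at least 3 SD above the untreated control mean, in both duplicate wells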;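 note: counter screen of KCNQ2 potentiator hits so any rise reflects channel-independent effects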
KCNQ1 sel pot: selectivity of KCNQ2 potentiators: effect on human KCNQ1. 28% of 1,200 active. activation over 3SD threshold, % at 10 µM. CHO KCNQ1 stable, FluxOR thallium flux fluorescence; beyond 3SD, as % of vehicle-control signal. shares compounds with KCNQ2 pot;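 active = fluorescence ratio rise of at least 3 SD of vehicle wells above their mean, in both replicate wells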;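 note: 0% = vehicle mean plus 3 SD and 100% = vehicle minus unstimulated blank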
KCNQ2 pot conf: confirmation of rat KCNQ2 potassium channel potentiators | shares compounds with KCNQ2 pot | CHO-KCNQ2 cells, FluxOR thallium flux fluorescence | potentiation, less the hit threshold, % at 10 µM | 68% of 1,200 active | AID 2287;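 active = fluorescence ratio rising 3 SD or more over the vehicle control mean in both replicates, plus primary screen hit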;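 note: peak minus minimum thallium fluorescence divided by baseline after K/Tl stimulus; 0% = vehicle mean plus 3 SD and 100% = vehicle minus unstimulated blank difference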
Kir2-1 sel: mouse Kir2.1 off-target activity of KCNQ2 potentiators; shares compounds with KCNQ2 pot; HEK293 Kir2.1, FluxOR thallium flux fluorescence; activity over 3SD threshold, % at 10 µM; 2% of 1,200 active; AID 2345;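 active = fluorescence ratio rise of at least 3 SD above the vehicle-control mean, seen in both replicates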;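 note: 0% = vehicle mean plus 3 SD and 100% = vehicle minus no-stimulus blank window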
KCNQ2 W236L MoA: rat KCNQ2 W236L mutant potentiation by KCNQ2 potentiators; shares compounds with KCNQ2 pot; CHO KCNQ2-W236L, automated patch clamp current; current increase over 3SD of negative controls (%), hits give high values, % at 25 µM; 10% of 940 active; AID 2558;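 active = current increase at least 3 SD of the untreated controls above them in both duplicate recordings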
Target sequence (O88943 whole entry W236L, looked up): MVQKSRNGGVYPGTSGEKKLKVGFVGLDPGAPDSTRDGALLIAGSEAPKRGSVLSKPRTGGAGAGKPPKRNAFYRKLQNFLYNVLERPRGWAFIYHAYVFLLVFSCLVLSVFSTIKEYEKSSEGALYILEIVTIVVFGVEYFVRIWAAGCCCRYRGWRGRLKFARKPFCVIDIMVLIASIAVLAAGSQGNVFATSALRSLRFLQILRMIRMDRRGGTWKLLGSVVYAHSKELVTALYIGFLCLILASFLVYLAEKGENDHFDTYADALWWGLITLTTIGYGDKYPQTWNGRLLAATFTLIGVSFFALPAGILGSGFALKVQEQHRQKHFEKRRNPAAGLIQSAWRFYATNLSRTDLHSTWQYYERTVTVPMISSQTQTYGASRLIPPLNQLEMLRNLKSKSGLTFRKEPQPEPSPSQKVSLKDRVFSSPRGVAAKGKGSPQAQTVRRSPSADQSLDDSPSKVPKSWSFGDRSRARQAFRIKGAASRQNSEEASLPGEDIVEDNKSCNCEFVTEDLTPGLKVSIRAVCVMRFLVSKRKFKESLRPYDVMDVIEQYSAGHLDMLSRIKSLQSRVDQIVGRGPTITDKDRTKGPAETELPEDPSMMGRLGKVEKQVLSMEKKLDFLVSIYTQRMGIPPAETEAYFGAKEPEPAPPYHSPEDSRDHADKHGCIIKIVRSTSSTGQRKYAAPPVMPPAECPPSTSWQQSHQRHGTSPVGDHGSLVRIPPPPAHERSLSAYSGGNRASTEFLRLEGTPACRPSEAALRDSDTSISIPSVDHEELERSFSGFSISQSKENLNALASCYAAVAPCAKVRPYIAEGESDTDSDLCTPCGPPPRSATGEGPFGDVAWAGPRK
The depositor's hits bear a star; i = inactive; / = no result given. This is a sample that favours compounds with a hit; in the whole collection about 1.6% have one here.

SMILES	KCNQ2 pot	KCNQ2 block	Kir21 confirm	HEK293 ctr	CHO-K1 Tl ctr	KCNQ1 sel pot	KCNQ2 pot conf	Kir2-1 sel	others
COc1ccccc1N1CCN(C(=O)c2ccc(C(C)(C)C)cc2)CC1	/	i	/	/	/	/	/	/
CNC(=S)N(CCCO)Cc1cc2cc3c(cc2[nH]c1=O)OCO3	0.41	i	/	/	/	/	/	/
O=C(CSc1ccc(F)cc1)Nc1ccccc1N1CCOCC1	/	i	38%*	i	/	/	/	/
CCCn1c(=S)[nH]c2sc3c(c2c1=O)CCCC3	10*	i	i	342%*	-5	40*	27*	-6	KCNQ2 W236L MoA=i
COc1ccc(-c2nc(CN3CCCC(C(=O)NC4CCCC4)C3)c(C)o2)cc1 (centres undefined)	/	i	/	/	/	/	/	/
CN1c2ccccc2C(C)(C)C12CC(CCl)=NO2 (centres undefined)	0.63	i	/	/	/	/	/	/
Cc1c(Cl)cccc1Nc1nc(NCCO)c2ccccc2n1	/	i	35%*	i	/	/	/	/
O=C(/C(=C\c1ccccc1)c1nc2ccccc2[nH]1)c1ccc(Cl)cc1	0.99	i	/	/	/	/	/	/
CC(C)C(=O)Nc1c2c(nn1-c1ccc(F)cc1)CS(=O)(=O)C2	/	i	/	/	/	/	/	/
O=C(COc1ccc([N+](=O)[O-])cc1)NC(C(=O)O)C(O)c1cccc([N+](=O)[O-])c1 (centres undefined)	0.67	i	/	/	/	/	/	/
Cc1ccc(C(=O)O)cc1N=Cc1cc(Br)cc(Br)c1O	10*	i	i	i	-20	-21	31*	-21	KCNQ2 W236L MoA=i
COc1cc(OC)c2c(-c3ccccc3)cc(=O)oc2c1C(CCN1CCCC(C)C1)c1ccc(N(C)C)cc1 (centres undefined)	/	i	/	/	/	/	/	/
O=C(Nc1nnc(-c2ccc3c(c2)CCCC3)o1)c1ccccc1	7.1*	i	i	289%*	-10	-14	8.6*	-26	KCNQ2 W236L MoA=i
COc1ccccc1C(CCNCc1ccccc1)c1ccc(OC(C)C)cc1 (centres undefined)	/	i	58%*	i	/	/	/	/
O=C(CSc1nnc(NC(=O)c2ccccc2F)s1)NCc1ccco1	0.78	i	/	/	/	/	/	/
COc1ccc(/C(C)=N/NC(=O)c2ccccc2OCc2ccccc2)c(OC)c1	/	i	/	/	/	/	/	/
CCN(CC)CCCCN1c2ccccc2Sc2ccccc21	/	i	44%*	i	/	/	/	/
Cc1ccc(C)c(OCCCNCc2ccccc2)c1	/	i	24%*	i	/	/	/	/
CCOc1cc(S(=O)(=O)n2cc(-c3ccc(F)cc3)c(N)n2)cc(OCC)c1OCC	/	i	/	/	/	/	/	/
CCCCC(=O)Nc1ccccc1Oc1ccccc1	9*	i	/	/	-10	-17	19*	-81	KCNQ2 W236L MoA=i
Cc1cc2cc(C(c3nnnn3CC3CCCO3)N3CCCc4ccccc43)c(=O)[nH]c2cc1C (centres undefined)	0.15	i	/	/	/	/	/	/
CCn1ncc(Cl)c1C(=O)NC(=S)Nc1ccccc1Br	7.1*	i	i	232%*	12*	55*	53*	-14	KCNQ2 W236L MoA=i
O=C1c2ccccc2C(=O)C12OC(c1ccccc1)C1(C(=O)c3ccccc3C1=O)C2c1cccc([N+](=O)[O-])c1 (centres undefined)	/	i	/	/	/	/	/	/
CC(=O)NCC(=O)OCC(=O)c1ccc(C)c(C)c1	/	i	/	/	/	/	/	/
Cc1ccccc1N(CC(=O)NC1CCCC1)C(=O)c1oc(C(C)(C)C)cc1C	/	i	/	/	/	/	/	/
SMILES	KCNQ2 pot	KCNQ2 block	Kir21 confirm	HEK293 ctr	CHO-K1 Tl ctr	KCNQ1 sel pot	KCNQ2 pot conf	Kir2-1 sel	others
COc1ccc(C(=O)N/C(=C\c2cn(S(=O)(=O)N(C)C)c3ccccc23)C(=O)NCCN2CCOCC2)cc1	1.2	i	/	/	/	/	/	/
CCc1noc(C)c1C(=O)N1CCN(S(=O)(=O)c2ccc(Cl)s2)CC1	2.6	i	/	/	/	/	/	/
NS(=O)(=O)c1ccc(NC(=O)NC2CC(=O)N(c3ccc4c(c3)OCCO4)C2)cc1 (centres undefined)	/	i	/	/	/	/	/	/
C1CCC(C(CC2CCCCN2)C2CCCCC2)CC1 (centres undefined)	/	i	28%*	72%*	/	/	/	/
CCOC(=O)N1CCN(C(=O)c2ccc3c(c2)N(Cc2ccccc2)CCS3)CC1	/	i	/	/	/	/	/	/
CCCCCCCCCn1c2c(c(=N)c3c1CCC3)CCC2	-6.1	-6.1*	10%*	i	/	/	/	/
Cc1nc(N2CCN(c3ccccc3)CC2)nc2c1C(=O)CC(C)C2 (centres undefined)	/	i	/	/	/	/	/	/
CC(C)n1c(O)c(N=NC(=O)C2COc3ccccc3O2)c2ccccc21 (centres undefined)	2.2	i	/	/	/	/	/	/
Cc1ccc(C)c(-c2cc(C(=O)NCc3cccs3)c3ccccc3n2)c1	16*	i	i	72%*	8.2*	-14	32*	-37	KCNQ2 W236L MoA=i
O=C(O)c1cccc(NC2=C(Cl)C(=O)c3ccccc3C2=O)c1	-7.6	-7.6*	38%*	i	/	/	/	/
Cc1ccc(CNC(=O)Nc2ccc(C)cc2)cc1	2.5	i	/	/	/	/	/	/
Cc1ccc(NC(=O)c2cccc(S(=O)(=O)N3CCN(C)CC3)c2)cc1F	1.1	i	/	/	/	/	/	/
CCCN(CC(=O)Nc1cc(Cl)ccc1Cl)C(=O)CN1C(=O)C2CCCCC2C1=O (centres undefined)	1.4	i	/	/	/	/	/	/
COc1cc(OC)cc(-c2nnc(Nc3nc4c(F)cccc4s3)o2)c1	3.3	i	/	/	/	/	/	/
CC(C)(C)c1cc(Cl)ccc1OCCOCCN1CCCC1	/	i	39%*	i	/	/	/	/
CCN(CC)CCNC(=O)c1cc(-c2ccco2)nc2ccccc12	0.72	i	/	/	/	/	/	/
C/C(=N\NC(=O)c1ccccc1O)C1CC1	0.73	i	/	/	/	/	/	/
CCOC(=O)c1cnc2ccccc2c1Nc1cccc(C(=O)O)c1	2	i	/	/	/	/	/	/
OCc1cc(-c2ccccn2)no1	/	i	/	/	/	/	/	/
CNCCCC1Sc2ccccc2Oc2ccccc21 (centres undefined)	0.13	i	40%*	i	/	/	/	/
CCCCn1c(N)c(N(Cc2ccccc2OC)C(=O)CN2C(=O)NC(C)(c3ccccc3)C2=O)c(=O)[nH]c1=O (centres undefined)	/	i	/	/	/	/	/	/
Clc1cccc(CN2CCC(Cc3ccccc3)CC2)c1	/	i	71%*	i	/	/	/	/
